Pf growth 48h: Primary qHTS for delayed death inhibitors of the malarial parasite plastid, 48 hour incubation. 310,000 tested, 5.9% active. AID 504832, 2011. Potency, µM (series often up to 28.7 µM), inactives show at the highest dose activity change, negative = inhibition, usual class: inhibitors. P. falciparum luciferase growth in erythrocytes, 48 h; also: % is scaled to controls: 0 for no effect and ±100 for the full control effect
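Firefly luciferase activity from engineered P. falciparum reports growth; inhibitors lower the luminescent signal. Cultures contained 2% hematocrit erythrocytes at 0.1% final parasitemia.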
Pf growth 96h: Primary qHTS for delayed death inhibitors of the malarial parasite plastid, 96 hour incubation. P. falciparum luciferase reporter growth, 96 h. Potency, µM (series often up to 28.7 µM), without a hit: at the highest dose activity change, negative = inhibition, usual class: inhibitors. 320,000 tested, 6.9% active. AID 504834, 2011; also: % is scaled to controls: 0 for no effect and ±100 for the full control effect
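Readout is luminescence from an integrated firefly luciferase in P. falciparum. Red cells, 2% hematocrit and 0.05% parasitemia final, were cultured with compound through two parasite generations (96 hours) at 37 C, 5% CO2.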
SARS PLP yeast: qHTS of Yeast-based Assay for SARS-CoV PLP. S. cerevisiae expressing SARS-CoV PLpro, growth rescue. Potency, µM (series often up to 32.9 µM), for inactives: at the top dose activity, positive = growth rescue, usual class: activators. 330,000 tested, 0.19% active. AID 485353, 2010; calls by dose curve; also: 0% is about no effect; nearly all actives have a fitted effect of over 55% in size
AMA1 RON2 block: qHTS for Inhibitors of AMA1-RON; Towards Development of Antimalarial Drug Lead: Primary Screen; Plasmodium falciparum AMA1 (3D7) - RON2 peptide interaction; AlphaScreen AMA1-biotinylated RON2 peptide binding; Potency, µM (doses to about 58.2 µM), for inactives: top-dose activity change, negative = inhibition, usual class: inhibitors; 360,000 tested, 0.2% active; AID 720542, 2013;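 also: 0% = vehicle wells and -100% = peptide control; nearly all actives have a fitted effect of over 45% in size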
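AMA1 (3D7) with his tag at 25 nM final met compounds first, then biotinylated RON2 peptide at 25 nM; detection used donor plus acceptor beads, 10 µg/mL apiece, read by AlphaScreen after 30 min at room temperature.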
An asterisk follows results filed as active; ? = inconclusive; nt = no result shown; [ ] = another dose, or the depositor's remark. This is a sample that favours compounds with a hit; in the whole collection about 9.4% have one here. Unless noted, calls follow the shape of the dose curve; as a rule, active = well fitted curve in the direction sought with a large enough effect; inconclusive = small, poorly fitted or top-dose-only effect, or another doubt; inactive = no such curve, though single readings can be large; an effect the other way counts as inactive or inconclusive. Potency is read from the fitted curve at half-maximal effect.

SMILES	Pf growth 48h	Pf growth 96h	SARS PLP yeast	AMA1 RON2 block
COc1cc(/C=C2\SC(=Nc3ccc(O)cc3)NC2=O)cc(OC)c1O	3.7µM*	9.28µM*	-1.1%	-5.6%
CC(C)Nc1nc(-c2cccnc2)nc(-c2ccc(Cl)cc2)c1C#N	-0.2%[0.00184 µM]	2.33µM*	-1.6%	12.9%
CCOc1ccc(C2=C(C=C(C#N)C#N)C(c3ccccc3)c3ccccc3O2)cc1 (centres undefined)	3.7µM*	4.0%	6.1%	-17.9%
Cc1ccc(CNC(=O)C2CCC(CNc3nc(=S)[nH]c4ccccc34)CC2)cc1 (centres undefined)	?	120.6%	2.3%	47.7%
COc1ccc(-c2cc3nc(C)c(CCC(=O)NCc4ccco4)c(C)n3n2)c(OC)c1	?	17.5%	-1.8%	-11.5%
CN1CCC(NC(=O)c2cc(-c3cccc(Br)c3)nc3ccccc23)CC1	13.1µM*	-10.7%	2.7%	-11.8%
CC(C)(O)C#Cc1ccc(C(=O)NCc2cccs2)s1	16.9%	9.28µM*	-0.6%	0.0%
CCCn1c(SC(C)C(=O)NCC2CCCO2)nc2sc3c(c2c1=O)CCC3 (centres undefined)	13.1µM*	?	-1.8%	4.6%
COc1ccccc1-c1csc(NC(=O)c2cc(-c3cccs3)nc3ccccc23)n1	?	7.38µM*	-4.8%	0.4%
Cc1cc(-c2csc3ncnc(N4CCN(C)CC4)c23)cc(C)c1C	-14.8%	?	-2.2%	-15.3%
CC(C)C(=O)Nc1ccc(NC(=O)c2ccco2)cn1	106.2%	?	-1.1%	9.0%
COC(=O)C1=C(c2ccc(OCc3ccccc3)cc2)C[C@@H]2CC[C@H]1N2C(=O)NCc1ccc2[nH]ccc2c1	nt	nt	nt	-14.6%
c1ccc(CSc2nnc(-c3ccccc3)c(-c3ccccc3)n2)cc1	nt	nt	nt	6.2%
S=C(NCCc1ccccn1)Nc1ccc(Cl)c(Cl)c1	-5.6%	?	0.5%	8.2%
Cc1nc(C(=O)Nc2cccc(Cl)c2Cl)nn1-c1cc(OC(C)C)c(Cl)cc1Cl	22.3%	63.6%	-22.3%	30.2%
CCCn1c(N)c(C(=O)CSc2nnc(-c3ccco3)n2Cc2ccccc2)c(=O)[nH]c1=O	?	0.0%	0.4%	-13.8%
N#C/C(=C\c1ccc(Sc2ccc(Cl)cc2)o1)c1nc2ccccc2[nH]1	0.185µM*	-12.1%	-34.2%	55.6%
COc1ccc(C2CC(=O)C3=C(C2)Nc2ccccc2NC3c2coc3ccccc3c2=O)cc1OC (centres undefined)	7.38µM*	-19.0%	-28.3%	-27.0%
CCOC(=O)CN1C(=O)C(Sc2n[nH]c(-c3cccc(C)c3)n2)CCc2ccccc21 (centres undefined)	13.1µM*	9.28µM*	-16.2%	-4.8%
O=C(Cn1ncc2c(=O)oc3ccccc3c21)NCCC1=CCCCC1	-7.6%	9.28µM*	-0.6%	10.7%
COc1ccc(/C=N/NC(=S)Nc2ccccc2)cc1COc1ccc(F)cc1	10.4µM*	?	-2.7%	12.1%
COC(=O)c1ccc2c(=O)n(Cc3ccco3)c(SCC(=O)Nc3ccccc3Cl)nc2c1	-3.9%	?	2.3%	-14.4%
O=C(/C=C/c1ccccc1)NC1CC2CCCC(C1)N2Cc1ccccc1 (centres undefined)	?	2.33µM*	-0.6%	nt
CCC(C)N(C(=O)COc1ccccc1C(=O)NCc1ccccc1)C1CCS(=O)(=O)C1 (centres undefined)	?	9.28µM*	-0.1%	3.4%
Cn1cnnc1SCC(=O)N1c2ccccc2-c2c(ssc2=S)C1(C)C	6.7%	nt	-4.8%	nt
SMILES	Pf growth 48h	Pf growth 96h	SARS PLP yeast	AMA1 RON2 block
COc1ccc(CNCCc2ccccc2F)c(OC)c1C	10.4µM*	-6.4%	0.8%	?
CC1=CC(C)(C)N2C(=O)C3(NCCc4c3[nH]c3ccccc43)c3cccc1c32 (centres undefined)	?	219.4%	0.6%	-11.2%
COc1ccc(S(=O)(=O)N2CC3CCCN3c3ccc(C(F)(F)F)cc32)cc1 (centres undefined)	?	13.1µM*	-0.4%	-9.7%
COC(=O)C1=C(c2ccc3ccccc3c2)C[C@@H]2CC[C@H]1N2C(=O)NCc1ccc(C(F)(F)F)cc1	8.28µM*	?	4.1%	-4.5%
C[C@H]1CCC/C=C/[C@@H]2C[C@H](O)C[C@H]2[C@H](O)/C=C/C(=O)O1	2.08µM*	2.94µM*	nt	-3.6%
CC(=O)c1c(C)[nH]c(C(=O)CSc2nnc(-c3cccs3)n2Cc2ccccc2)c1C	9.28µM*	nt	-6.1%	-9.9%
N#Cc1ccc(Cn2c(=O)oc3ccccc32)cc1	-0.7%	27.1%	-0.7%	6.7%
O=C(NCC(c1ccco1)N1CCCC1)c1ccc(S(=O)(=O)Nc2ccc(F)cc2)cc1 (centres undefined)	?	?	2.1%	0.0%
O=C(Nc1ccc(F)cc1)c1c(Cl)nc2ccccn12	169.4%	37.1%	-3.3%	-1.1%
Cn1c(=O)n(CC(=O)O)c(=O)c2c1nc1n2CCCN1Cc1ccccc1	50.9%	?	11.5%	-9.2%
COc1ccc(NC(=O)C2CCCO2)c(OC)c1 (centres undefined)	34.5%	?	1.8%	4.6%
Cc1cccc(C)c1NC(=O)C1CCN(C(=O)c2cccs2)CC1	11.4%	3.7%	1.3%	-2.7%
Cc1ccc(NC(=O)CSC(C)c2nc3ccccc3c(=O)[nH]2)cc1 (centres undefined)	8.5%	14.7µM*	4.8%	-2.5%
CC(C)NC[C@H](O)c1cc(O)cc(O)c1	9.0%	-23.2%	nt	nt
O=C(NCc1ccco1)c1ccc(F)c(S(=O)(=O)N2CCCCC2)c1	?	?	0.0%	0.0%
Cc1nnc2sc(SCc3ccccc3Cl)nn2c1=O	?	?	-1.9%	1.6%
COCCn1c(SCC(=O)N(C)C2CCS(=O)(=O)C2)nc2ccccc2c1=O (centres undefined)	-2.1%	13.9%	0.4%	-3.1%
COC(=O)C1=C(c2cccc(OCc3ccccc3)c2)C[C@@H]2CC[C@H]1N2C(=O)NCCOc1ccc(OC)cc1	7.38µM*	?	9.0%	-22.1%
O=C(CSc1ccc(Cl)cc1)Nc1cccc(-c2nc3ncccc3o2)c1	?	?	-1.3%	-3.2%
CCCC(=O)Oc1ccc(N(C(=O)CCC)S(=O)(=O)c2cccc([N+](=O)[O-])c2)cc1	-8.6%	4.65µM*	-18.0%	-8.2%
CCCCCCSC1=C(C#N)C(c2ccc(C)o2)CC(=O)N1 (centres undefined)	3.5%	-5.5%	-3.1%	-1.4%
COc1ccccc1NS(=O)(=O)c1ccc2oc(SCc3ccc(C#N)cc3)nc2c1	-23.7%	9.28µM*	7.9%	-2.2%
COc1ccc(-n2c(C)cc(C(=O)Cn3c(NCCO)nc4ccccc43)c2C)cc1	0.0%	10.4µM*	5.3%	-22.0%
COC(=O)c1cnc(SC)nc1C	19.6%	12.3%	5.7%	2.82µM*
CCN(C(=O)CSc1nnc(Nc2ccccc2C)s1)C1CCS(=O)(=O)C1 (centres undefined)	?	?	-4.2%	-9.6%[11.6 µM]
SMILES	Pf growth 48h	Pf growth 96h	SARS PLP yeast	AMA1 RON2 block
O=S(=O)(Nc1ccc(C(F)(F)F)cc1)c1cnc[nH]1	5.9%	0.0%	?	0.0%
CCN(CC)C(=O)C(Oc1ccc(S(=O)(=O)N2CCCC2)cc1[N+](=O)[O-])c1ccccc1 (centres undefined)	?	?	-16.4%	4.5%
O=C(N/N=C\c1ccncc1)c1ccc(Cl)s1	9.8%	13.1µM*	-0.7%	20.2%
CCOC(=O)c1c(C)[nH]c(C(=O)OCC(O)=C(C#N)c2nc3ccccc3[nH]2)c1C	nt	nt	nt	49.8%
CN(CCc1ccccn1)C1CCCN(S(=O)(=O)c2ccccc2)C1 (centres undefined)	2.5%	78.4%	0.9%	-9.7%
CCC1=C(OC(=O)N(CC)CC)N2C(=O)OC(=NCCOC)[C@]2(Cc2ccccc2)[C@H]2C1=CC[C@H]1C(=O)N(C)C(=O)[C@H]12	10.4µM*	?	2.3%	12.2%
